Structures are written as SMILES. Inconclusive results are not listed. The source made the active and inactive calls. Calls come from the whole dose curve; as a rule, active = well fitted curve in the direction sought with a large enough effect in the signal ratio; inconclusive = small, poorly fitted or top-dose-only effect, or effect the other way, or a change in a side signal; inactive = no such curve, though single readings can be large or run the other way; the % refers to the signal ratio.

A short description of this assay: qHTS Assay for Modulators of Human Peripheral Myelin Protein 22 (PMP22) Expression/Activity (AID 1967). The conditions noted are these: Cell-based PMP22 reporter, dual-color luciferase ratio, 0% = compound-free control cells, mouse Pmp22 promoter in mouse Schwann cells; series mostly up to 115 µM. The method, boiled down:
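Mouse MSC80 Schwann cells carrying Pmp22 promoter–green click beetle luciferase plus EF-alpha–red luciferase control, dosed 24 h at 37 °C. Dual-filter luminescence, overlap-corrected; %Activity from green/red ratio normalised to untreated cells, concentration-response curves fitted.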
Background: qHTS replaces the single test concentration by a dilution series.
`N[C@@H]1CONC1=O`: the result was inactive.

In the case of `CCN(CC)CCCC(C)Nc1ccnc2cc(Cl)ccc12` (stereo not drawn), the outcome was inactive.

For the compound `NS(=O)(=O)c1cc2c(cc1Cl)NC=NS2(=O)=O`, the outcome was inactive.

Take `Nc1ccc(S(=O)(=O)Nc2ccnn2-c2ccccc2)cc1`: the result was inactive.

For the compound `O=C1CCC(N2C(=O)c3ccccc3C2=O)C(=O)N1` (stereo not drawn), the outcome was inactive.

Take `CCCCNc1cc(C(=O)O)cc(S(N)(=O)=O)c1Oc1ccccc1`: the outcome was inactive.

Turning to `N=c1nc(N2CCCCC2)cc(N)n1O`, the result was inactive.

Take `CC(=O)Oc1ccccc1C(=O)O`: the outcome was inactive.

(Values after PubChem BioAssay (NCATS).)
